Active and inactive are the calls of the source.
Tests used:
[1] = optical density shifts of acrAB sulA E. coli – strain DRC41, OD650, 48 h, E. coli filamentation inducer project, primary screen (AID 1152); details: higher = more signal, called active from +8 up or from −8 down;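 note: E. coli MC1000 strain DRC41 lacking acrAB efflux pump and sulA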
[2] = probe aLefty1 binding on compound microarray – biochemical, small-molecule microarray, 635/667 nm fluorescence, primary screen (AID 1153); details: higher = more signal;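 note: score merges spot fluorescence with signal-to-noise ratio from the scanned slide images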
[3] = plasmodial surface anion channel blockers, osmotic lysis – cell-based, P. falciparum Indochina, OD700, 1 h, primary screen (AID 1154); details: P. falciparum Indochina infected RBC osmotic lysis, higher = more signal, called active from +8 up or from −8 down
[4] = plasmodial surface anion channel blockers, osmotic lysis – cell-based, P. falciparum Indochina, OD700, 2 h, primary screen (AID 1155);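 note: lysis reports solute entry through the parasite surface anion channel PSAC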; details: P. falciparum Indochina infected erythrocytes, higher = more signal, called active from +8 up or from −8 down
[5] = changes in parasitized red cell lysis, either direction – P. falciparum Indochina, OD700, 3 h, PSAC antagonist project, primary screen (AID 1156); details: P. falciparum-infected erythrocytes, osmotic lysis, higher = more signal, called active from +8 up or from −8 down
[6] = plasmodial surface anion channel blockers, osmotic lysis – cell-based, P. falciparum Indochina, OD700, 18 h, primary screen (AID 1157); details: P. falciparum Indochina infected erythrocytes, osmotic lysis OD700, 18 h; higher = more signal, called active from +8 up or from −8 down
[7] = S6 kinase pathway phospho-S6 level changes – cell-based, A549, cytoblot, luminescence, serum-stimulated, primary screen (AID 1158); details: 5 h, higher = more signal;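 note: serum-stimulated A549 lung adenocarcinoma cells; signal is phosphorylated S6 detected by cytoblot immunostaining with HRP secondary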
[8] = target: NADPH oxidase 2 (Homo sapiens) (UniProt P04839); test: compounds shifting NOX2 Amplex Red fluorescence – cell-based, HEK293-NOX2, PMA-stimulated, NOX inhibitor project, primary screen (AID 1159); details: 45 min, higher = more signal, called active from +8 up or from −8 down; note: test concentration not given here
[9] = target: NADPH oxidase 4 (Homo sapiens) (UniProt Q9NPH5); test: compounds shifting NOX4 Amplex Red fluorescence – cell-based, HEK293-NOX4, tetracycline-induced, NOX inhibitor project, primary screen (AID 1160); details: HEK293-NOX4, Amplex Red H2O2 fluorescence, 45 min; higher = more signal, called active from +8 up or from −8 down
[10] = target: NADPH oxidase 5 (Homo sapiens) (UniProt Q96PH1); test: compounds shifting NOX5 Amplex Red fluorescence – cell-based, HEK293-NOX5, NOX inhibitor project, primary screen (AID 1161); details: HEK293-NOX5, ionomycin, 45 min, higher = more signal
[11] = compound effects on lung adenocarcinoma cell viability – A549, calcein-AM fluorescence, 48 h, basal, profiling panel (AID 1162); details: higher = more signal; note: test concentration not given here
[12] = compound effects on differentiated 3T3-L1 adipocyte viability – cell-based, 3T3-L1 adipocytes, calcein-AM fluorescence, 48 h, basal, profiling panel (AID 1163); details: 3T3-L1 adipocytes viability, higher = more signal; note: test concentration not given here
[13] = compound effects on hepatocellular carcinoma cell viability – HepG2, calcein-AM fluorescence, 48 h, basal, profiling panel (AID 1164); details: higher = more signal; note: test concentration not given here
[14] = compound effects on multiple myeloma cell viability – MM1S, calcein-AM fluorescence, 48 h, basal, profiling panel (AID 1165); details: higher = more signal;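 note: viability of MM1S multiple myeloma cells under basal unstimulated conditions; test concentration not given here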
[15] = calcein-AM signal in unstimulated myeloma cells – cell-based, calcein-AM fluorescence, 48 h, PK04 Diversity Set, profiling panel (AID 1166); details: RPMI8226 myeloma viability, higher = more signal;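 note: cells grown under basal conditions without added stimulus; test concentration not given here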
[16] = JC-1 mitochondrial signal, unstimulated HepG2 cells – cell-based, JC-1 fluorescence, 24 h, 100 nL compound, profiling panel (AID 1167); details: HepG2 mitochondrial potential, higher = more signal; note: test concentration not given here
[17] = JC-1 mitochondrial signal, unstimulated adipocytes – cell-based, JC-1 fluorescence, 3T3-L1 adipocytes, 24 h, 100 nL compound, profiling panel (AID 1168); details: JC-1 mitochondrial fluorescence, higher = more signal, called active from +8 up or from −8 down; note: test concentration not given here
[18] = JC-1 mitochondrial signal, unstimulated myeloma cells – cell-based, JC-1 fluorescence, RPMI8226, 24 h, 100 nL compound, profiling panel (AID 1169); details: JC-1 mitochondrial potential fluorescence, higher = more signal; note: test concentration not given here
[19] = JC-1 mitochondrial signal, unstimulated MM1S myeloma – cell-based, JC-1 fluorescence, 24 h, 100 nL compound, profiling panel (AID 1170); details: MM1S mitochondrial potential, higher = more signal; note: test concentration not given here
[20] = resazurin metabolic signal in A549 cells – cell-based, resazurin fluorescence, 24 h, PK04 Diversity Set, profiling panel (AID 1171); details: A549 viability, higher = more signal, called active from +8 up or from −8 down; note: test concentration not given here

Chain of NADPH oxidase 2 (Homo sapiens) (P04839 whole entry, looked up): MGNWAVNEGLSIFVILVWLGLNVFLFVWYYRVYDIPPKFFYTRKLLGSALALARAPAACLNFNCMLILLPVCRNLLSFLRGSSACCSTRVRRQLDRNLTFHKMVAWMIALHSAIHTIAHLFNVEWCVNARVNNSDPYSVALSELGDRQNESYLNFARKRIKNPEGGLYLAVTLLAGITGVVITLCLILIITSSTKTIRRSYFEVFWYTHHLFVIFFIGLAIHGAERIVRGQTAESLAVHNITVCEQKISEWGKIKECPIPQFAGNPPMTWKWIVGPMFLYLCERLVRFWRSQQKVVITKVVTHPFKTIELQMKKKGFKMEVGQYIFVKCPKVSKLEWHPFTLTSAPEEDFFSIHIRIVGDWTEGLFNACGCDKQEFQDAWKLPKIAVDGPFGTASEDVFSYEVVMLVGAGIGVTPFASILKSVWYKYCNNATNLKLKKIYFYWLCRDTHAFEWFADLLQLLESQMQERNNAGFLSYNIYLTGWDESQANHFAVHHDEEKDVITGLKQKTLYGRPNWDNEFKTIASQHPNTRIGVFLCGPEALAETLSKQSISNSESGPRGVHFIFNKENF
Chain of NADPH oxidase 5 (Homo sapiens) (Q96PH1 whole entry, looked up): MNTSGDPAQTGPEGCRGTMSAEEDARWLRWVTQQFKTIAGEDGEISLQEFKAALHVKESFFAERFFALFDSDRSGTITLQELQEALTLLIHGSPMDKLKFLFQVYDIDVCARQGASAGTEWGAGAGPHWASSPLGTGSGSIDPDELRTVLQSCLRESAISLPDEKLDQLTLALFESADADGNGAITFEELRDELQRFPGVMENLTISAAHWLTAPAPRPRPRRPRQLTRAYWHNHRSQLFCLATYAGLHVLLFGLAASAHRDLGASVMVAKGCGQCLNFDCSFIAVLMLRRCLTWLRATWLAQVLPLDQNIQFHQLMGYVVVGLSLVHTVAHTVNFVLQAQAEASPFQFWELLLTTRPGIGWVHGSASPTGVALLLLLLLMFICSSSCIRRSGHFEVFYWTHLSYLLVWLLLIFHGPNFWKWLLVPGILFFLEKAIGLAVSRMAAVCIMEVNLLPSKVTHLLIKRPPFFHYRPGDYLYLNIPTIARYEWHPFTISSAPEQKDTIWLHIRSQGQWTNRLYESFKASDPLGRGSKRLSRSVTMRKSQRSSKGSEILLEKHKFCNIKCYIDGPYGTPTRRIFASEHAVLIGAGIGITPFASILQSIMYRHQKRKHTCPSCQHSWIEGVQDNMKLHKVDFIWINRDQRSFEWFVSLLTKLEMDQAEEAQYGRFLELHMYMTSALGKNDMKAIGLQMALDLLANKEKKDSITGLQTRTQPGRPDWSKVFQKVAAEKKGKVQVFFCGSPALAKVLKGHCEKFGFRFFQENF
Chain of NADPH oxidase 4 (Homo sapiens) (Q9NPH5 whole entry, looked up): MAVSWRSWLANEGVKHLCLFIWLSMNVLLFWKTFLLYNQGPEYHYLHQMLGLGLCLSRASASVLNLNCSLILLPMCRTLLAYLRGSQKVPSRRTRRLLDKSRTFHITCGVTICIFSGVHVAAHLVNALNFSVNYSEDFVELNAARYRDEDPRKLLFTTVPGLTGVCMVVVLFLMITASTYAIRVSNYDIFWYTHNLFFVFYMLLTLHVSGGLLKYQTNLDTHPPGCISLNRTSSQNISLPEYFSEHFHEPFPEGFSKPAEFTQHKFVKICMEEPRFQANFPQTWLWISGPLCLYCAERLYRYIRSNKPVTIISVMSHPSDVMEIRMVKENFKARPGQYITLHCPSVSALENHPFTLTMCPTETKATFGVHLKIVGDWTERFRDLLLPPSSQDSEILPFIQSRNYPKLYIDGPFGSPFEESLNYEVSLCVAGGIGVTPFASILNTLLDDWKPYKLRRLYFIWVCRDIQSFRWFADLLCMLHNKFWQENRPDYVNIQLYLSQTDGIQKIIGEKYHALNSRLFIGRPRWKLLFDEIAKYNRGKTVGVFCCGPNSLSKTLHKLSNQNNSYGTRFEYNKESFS

| Compound | z-score [1] | composite z-score [2] | z-score [3] | z-score [4] | z-score [5] | z-score [6] | z-score [7] | z-score [8] | z-score [9] | z-score [10] | z-score [11] | z-score [12] | z-score [13] | z-score [14] | z-score [15] | z-score [16] | z-score [17] | z-score [18] | z-score [19] | z-score [20] |
| --- | --- | --- | --- | --- | --- | --- | --- | --- | --- | --- | --- | --- | --- | --- | --- | --- | --- | --- | --- | --- |
| C=CC[C@@H]1C=C[C@H](ON=C[C@@H](C)[C@H](OCc2ccccc2)C(C)C)[C@@H](CO)O1 | -0.144 (inactive) | -0.193 | 1.64 (inactive) | 0.0178 (inactive) | -0.667 (inactive) | 0.197 (inactive) | -0.544 | -0.55 (inactive) | -0.301 (inactive) | -1.48 | -0.475 | -0.162 | -0.746 | -1.55 | -0.958 | -1.94 | -0.87 (inactive) | -0.419 | -0.874 | 0.0506 (inactive) |
| CO[C@H]1COC(=O)[C@@H]2CCCN2C(=O)CC=C[C@@H](C)[C@H](OC)COC(=O)[C@@H](OCc2ccccc2)C=C[C@@H]1C | -0.33 (inactive) | -0.147 | 0.946 (inactive) | -0.82 (inactive) | -0.0897 (inactive) | -1.41 (inactive) | 0.917 | 0.291 (inactive) | 0.275 (inactive) | 0.245 | -0.622 | 0.852 | 0.305 | 0.41 | -0.697 | 0.887 | 0.377 (inactive) | 0.0666 | -0.305 | 0.0375 (inactive) |
| C=COC[C@@H]1CN2[C@@H](CC[C@@H](C)[C@@H]2c2ccc(Br)cc2)C(=O)O1 | -0.778 (inactive) | -0.0984 | 2.08 (inactive) | -0.0728 (inactive) | 0.429 (inactive) | -0.959 (inactive) | 0.993 | 0.723 (inactive) | -0.595 (inactive) | -1.14 | -0.0396 | 0.566 | -0.388 | -1.04 | -0.731 | -0.284 | 0.347 (inactive) | -0.795 | -0.228 | 0.378 (inactive) |
| C[C@@H]1C=CCC(=O)OC[C@H]2O[C@@H](C=C[C@@H]2O)[C@H](C)C=CCC(=O)OC1 | 0.625 (inactive) | -0.106 | 0.119 (inactive) | -1.48 (inactive) | -0.71 (inactive) | -2.02 (inactive) | 1.61 | -0.601 (inactive) | 0.346 (inactive) | 0.58 | 0.164 | -0.0309 | 1.37 | 0.35 | 0.72 | 0.909 | 1.27 (inactive) | -0.0914 | 1.21 | -0.976 (inactive) |
| CC(CCN1CCc2nc(-c3ccccc3)c(-c3ccccc3)cc2C1)=NOC[C@@H](O)[C@H]1O[C@@H]2OC(C)(C)O[C@@H]2[C@H]1O | 0.784 (inactive) | -0.0099 | 1.47 (inactive) | 0.239 (inactive) | 0.318 (inactive) | 0.244 (inactive) | -0.0979 | -5.63 (inactive) | -1.69 (inactive) | -4.61 | 1.89 | -0.144 | 1.62 | -2.72 | -0.676 | 2.55 | -1.54 (inactive) | -0.109 | 0.0398 | -0.555 (inactive) |
| CCOC(=O)[C@H](CC(C)C)NC(=O)CCC1CC(OC(=O)NCCc2ccc(F)cc2)CC2(CCCC(COC(=O)NCC3CCCCC3)O2)O1 (stereo not given in full) | -1.12 (inactive) | -0.169 | 2.04 (inactive) | 0.132 (inactive) | 0.107 (inactive) | -0.341 (inactive) | 0.673 | -0.202 (inactive) | 0.728 (inactive) | 0.123 | -0.656 | 0.0504 | -0.843 | -0.222 | 0.444 | -1.77 | -0.293 (inactive) | -0.168 | -0.24 | 0.21 (inactive) |
| CCc1cc2c(nc1CC)CCN(CCC(C)=NO[C@H](C)c1cn([C@H](CO)Cc3ccccc3)nn1)C2 | -0.266 (inactive) | 0.832 | 4.7 (inactive) | 1.3 (inactive) | 1.84 (inactive) | 0.514 (inactive) | 0.917 | -0.221 (inactive) | -0.461 (inactive) | 2.32 | 0.449 | 1.22 | 0.405 | 0.341 | -0.905 | 0.551 | -1.37 (inactive) | -0.664 | 0.105 | -0.285 (inactive) |
| COCOc1ccc(Br)cc1C(=O)[C@@H]1O[C@H]1c1cccc(OC)c1 | 0.467 (inactive) | -0.0662 | 5.75 (inactive) | 1.12 (inactive) | -0.23 (inactive) | 0.248 (inactive) | -0.291 | 1 (inactive) | -0.575 (inactive) | -1.92 | 0.131 | 0.314 | -0.418 | -2.86 | -1.51 | -1.39 | -0.276 (inactive) | -0.724 | -0.261 | -0.486 (inactive) |
| CCCCC#C[C@@H]1C=C[C@H](OC(C)=O)[C@@H](COC(C)=O)O1 | -0.656 (inactive) | -0.0111 | 0.604 (inactive) | 0.364 (inactive) | -0.89 (inactive) | -0.0473 (inactive) | -0.268 | -2.78 (inactive) | 1.05 (inactive) | 2.02 | -0.0464 | -0.515 | -1.14 | -3.37 | -3.02 | -1.24 | 0.378 (inactive) | -0.746 | -2.22 | 0.451 (inactive) |
| COc1ccc(COC(=O)NN=C2C[C@@H](O)[C@@H](O)[C@@H]3[C@@H]4C(=O)N(Cc5ccccc5)C(=O)[C@@H]4CC[C@H]23)cc1 | -0.0671 (inactive) | 0.641 | 8.9 (active) | 0.507 (inactive) | -1.3 (inactive) | -1.17 (inactive) | -0.411 | 1.43 (inactive) | 0.954 (inactive) | 0.729 | 0.203 | 0.649 | -0.462 | 0.451 | -1.27 | 0.646 | -0.585 (inactive) | 0.365 | -0.592 | 1.03 (inactive) |
| C[n+]1ccc(-c2ccc(CO)cc2)cc1 | 0.209 (inactive) | -0.0303 | -0.8 (inactive) | -0.376 (inactive) | -1.05 (inactive) | -0.0148 (inactive) | -0.6 | -0.225 (inactive) | -0.0911 (inactive) | -3.04 | -1.45 | -0.84 | -0.0981 | -0.31 | -0.196 | -1.04 | -0.872 (inactive) | -0.634 | 0.236 | -0.939 (inactive) |
| CO[C@H]1COC(=O)[C@H](C)NC(=O)[C@@H](C)COC(=O)[C@H]2CCCN2C(=O)CC=C[C@H]1C | -0.0911 (inactive) | -0.194 | 0.551 (inactive) | 0.453 (inactive) | 0.603 (inactive) | 0.293 (inactive) | 0.203 | -0.752 (inactive) | 0.0917 (inactive) | 0.363 | -0.622 | -0.321 | -0.0694 | -0.151 | 0.353 | 0.132 | -0.658 (inactive) | -0.0639 | -1.01 | -0.463 (inactive) |
| COc1ccc(O[C@H]2C=C[C@@H](c3ccccc3)O[C@@H]2CON=CC[C@@H]2C=C[C@H](OC(C)=O)[C@@H](COC(C)=O)O2)cc1 | -0.259 (inactive) | -0.0054 | 8.95 (active) | 1.95 (inactive) | 1.07 (inactive) | 0.662 (inactive) | -0.981 | -0.279 (inactive) | -2.22 (inactive) | -1.01 | 0.0639 | -0.0129 | -0.555 | 0.306 | -1.17 | -1.33 | -0.112 (inactive) | -0.0648 | 0.491 | -0.247 (inactive) |

From PubChem BioAssay
